Results filed as inconclusive are left out. Activity calls are given as the source filed them. Unless noted, calls come from the whole dose curve; as a rule, active = well fitted curve in the direction sought with a large enough effect; inconclusive = small, poorly fitted or top-dose-only effect, or another doubt; inactive = no such curve, though single readings can be large; an effect the other way counts as inactive or inconclusive.
What was measured:
[1] = target: Lysosomal acid glucosylceramidase (Homo sapiens) (UniProt P04062); experiment: Glucocerebrosidase-p2 (AID 348; in the data active = potency below about 10 µM; note: potency is the fitted concentration of half-maximal effect); details: purified GBA, blue fluorogenic substrate, 40 min
Lysosomal acid glucosylceramidase (Homo sapiens), sequence (P04062 whole entry, looked up): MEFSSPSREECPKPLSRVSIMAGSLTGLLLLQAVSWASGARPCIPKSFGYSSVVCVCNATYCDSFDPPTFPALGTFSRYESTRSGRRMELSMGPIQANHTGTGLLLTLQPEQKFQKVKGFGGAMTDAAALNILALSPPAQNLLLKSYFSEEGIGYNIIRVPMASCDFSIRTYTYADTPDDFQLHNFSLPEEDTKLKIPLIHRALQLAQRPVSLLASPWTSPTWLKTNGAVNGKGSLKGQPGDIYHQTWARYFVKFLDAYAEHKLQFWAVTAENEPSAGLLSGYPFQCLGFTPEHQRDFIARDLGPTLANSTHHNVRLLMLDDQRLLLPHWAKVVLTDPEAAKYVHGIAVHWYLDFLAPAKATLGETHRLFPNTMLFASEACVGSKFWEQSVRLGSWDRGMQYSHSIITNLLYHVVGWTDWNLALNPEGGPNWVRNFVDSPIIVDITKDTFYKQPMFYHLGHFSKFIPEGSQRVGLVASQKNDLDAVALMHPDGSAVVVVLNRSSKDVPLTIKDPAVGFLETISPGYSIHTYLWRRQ
Method in brief: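 Normal human glucocerebrosidase (0.2 nM) with blue fluorogenic substrate (80 uM final) in citrate/phosphate pH 5.9 with 10mM sodium taurocholate, 0.01% tween-20; 40 min RT, NaOH/glycine stop; fluorescence Ex 365/Em 440; AC50 from a titration from 0.6 nM upwards.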

[2] = AP1 Signaling Pathway (AID 357; active = well fitted curve in either direction with a large enough effect, not every such curve was filed as active;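 note: ME-180 reporter cells stimulated with EGF at its EC50 level; % is set by controls: 0 for no effect and ±100 for the full control effect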); details: ME-180 AP-1-bla reporter, EGF-induced, beta-lactamase ratio, 5 h; at 7.69 µM (top of the series) unless noted
Method in brief: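 AP-1-bla ME-180 cells, Opti-MEM + 0.5% dialyzed FBS, plated overnight 37 °C. Cpd titration + EC50 EGF, 5 h 37 °C. CCF4 2.5 h RT; ex 405, em 460/530 ratio → %activity, AC50.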

[3] = target: Cytochrome P450 1A2 (Homo sapiens) (UniProt P05177); experiment: p450-cyp1a2 (AID 410; calls by dose curve; note: potency is the fitted concentration of half-maximal effect;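 for activity change, negative = inhibition: -100% = full effect of reference inhibitor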); details: recombinant CYP1A2, luciferin-ME demethylation, luminescence; series mostly up to 57 µM
Cytochrome P450 1A2 (Homo sapiens), sequence (P05177 whole entry, looked up): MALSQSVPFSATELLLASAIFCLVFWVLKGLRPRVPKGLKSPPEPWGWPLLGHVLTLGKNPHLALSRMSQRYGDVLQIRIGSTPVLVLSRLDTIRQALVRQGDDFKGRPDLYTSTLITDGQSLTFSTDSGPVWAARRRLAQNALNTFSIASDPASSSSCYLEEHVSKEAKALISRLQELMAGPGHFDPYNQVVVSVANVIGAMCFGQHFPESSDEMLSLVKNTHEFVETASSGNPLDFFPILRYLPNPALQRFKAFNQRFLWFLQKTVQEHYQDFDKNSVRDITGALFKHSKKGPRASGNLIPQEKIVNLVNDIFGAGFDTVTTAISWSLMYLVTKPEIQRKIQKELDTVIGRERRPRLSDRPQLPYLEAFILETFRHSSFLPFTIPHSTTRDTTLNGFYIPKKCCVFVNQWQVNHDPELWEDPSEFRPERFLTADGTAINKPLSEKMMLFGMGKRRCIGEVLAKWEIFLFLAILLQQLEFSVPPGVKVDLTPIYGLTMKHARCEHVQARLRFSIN
Method in brief: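 O-Demethylation of luciferin 6' methyl ether by human CYP1A2 is monitored as luciferase luminescence. Substrate sits at Km (100uM); enzyme is 20nM. Values are scaled to 57 uM furafylline as maximal inhibition.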

[4] = NFAT Signaling Pathway (AID 444; active = well fitted curve in either direction with a large enough effect, not every such curve was filed as active;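 note: carbachol stimulus at about its EC50 of 1 µM final; % is set by controls: 0 for no effect and ±100 for the full control effect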); details: Jurkat NFAT-bla M1, carbachol, beta-lactamase ratio, 5 h
Method in brief: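 Jurkat cells carrying an NFAT-driven β-lactamase reporter and co-transfected muscarinic M1 receptor were treated with compound plus carbachol (1 uM final, an EC50 level) for 5 h at 37 °C. CCF4 loading followed for 1 h at RT; 460/530 nm ratio gave %activity.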

[5] = Stat Signaling Pathway (AID 446; active = well fitted curve in either direction with a large enough effect, not every such curve was filed as active;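 note: ME-180 cervical cancer cells given 40 pM IL-6 alongside compound; SIE-controlled beta-lactamase reporter measured as 460/530 nm FRET emission ratio; % is set by controls: 0 for no effect and ±100 for the full control effect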); details: ME-180 (cervical carcinoma) SIE beta-lactamase reporter, IL-6 stimulated, 5 h; at 7.69 µM (top of the series) unless noted
Method in brief: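 Emission at 460 and 530 nm (excitation 405 nm) reports SIE-controlled beta-lactamase in ME-180 cells. Cells received compound with 40 pM IL-6 for 5 hrs at 37 C; data scaled between 300 pM IL-6 and 125 nM JAK-inhibitor controls.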

[6] = target: Glucocorticoid receptor (Homo sapiens) (UniProt P04150); experiment: GR-EFC Redistribution (AID 451; calls by dose curve; note: potency is the fitted concentration of half-maximal effect); details: CHO-K1 GR-EFC translocation, beta-gal luminescence, 2 h
Glucocorticoid receptor (Homo sapiens), sequence (P04150 whole entry, looked up, the tested form may be a part): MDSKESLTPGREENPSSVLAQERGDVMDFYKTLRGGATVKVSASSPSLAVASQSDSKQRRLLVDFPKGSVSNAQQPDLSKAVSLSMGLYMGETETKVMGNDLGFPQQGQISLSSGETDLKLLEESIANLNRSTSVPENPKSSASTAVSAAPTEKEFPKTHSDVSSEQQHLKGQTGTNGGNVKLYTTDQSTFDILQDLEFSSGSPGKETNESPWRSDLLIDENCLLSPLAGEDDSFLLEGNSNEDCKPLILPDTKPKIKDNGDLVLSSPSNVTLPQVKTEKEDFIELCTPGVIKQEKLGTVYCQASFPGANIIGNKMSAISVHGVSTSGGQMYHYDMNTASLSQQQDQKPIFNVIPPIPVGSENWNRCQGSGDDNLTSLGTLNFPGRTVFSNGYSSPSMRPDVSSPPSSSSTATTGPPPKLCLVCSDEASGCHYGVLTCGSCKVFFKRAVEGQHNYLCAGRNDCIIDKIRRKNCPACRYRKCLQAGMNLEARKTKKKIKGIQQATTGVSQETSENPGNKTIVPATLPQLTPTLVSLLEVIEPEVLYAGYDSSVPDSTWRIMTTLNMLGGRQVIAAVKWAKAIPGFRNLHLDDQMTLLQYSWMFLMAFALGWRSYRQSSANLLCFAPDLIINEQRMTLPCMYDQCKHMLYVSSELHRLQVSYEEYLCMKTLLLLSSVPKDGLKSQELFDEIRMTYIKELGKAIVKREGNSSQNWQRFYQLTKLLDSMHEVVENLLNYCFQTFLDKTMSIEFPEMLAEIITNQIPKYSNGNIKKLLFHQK
Method in brief: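 CHO-K1 cells stably expressing nuclear-localized β-gal enzyme acceptor and GR fused C-terminally to the enzyme donor fragment; ligand-driven nuclear translocation restores β-gal by complementation. Compounds titrated up to 46 uM final, 2 h at 37 °C; luminescence read.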

[7] = target: Mitogen-activated protein kinase 10 (Mus musculus) (UniProt Q61831); experiment: JNK3 AlphaScreen Assay (AID 530; active = well fitted curve in either direction with a large enough effect, not every such curve was filed as active;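 note: kinase came from lysate of stimulated human HepG2 cells; signal reports phosphorylation of biotinylated GST-cJun 1-79 at Ser73 with 10 µM ATP; % is set by controls: 0 for no effect and ±100 for the full control effect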); details: JNK3 lysate, c-Jun phosphorylation; series mostly up to 57.1 µM
Method in brief: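 Phosphorylation of biotinylated GST-cJun(1-79) at Ser73 is measured by AlphaScreen proximity luminescence. Enzyme is JNK3 in HepG2 lysates activated with interleukin-1beta and tumor necrosis factor alpha; ATP is 10 uM final.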

[8] = target: Cytochrome P450 3A4 (Homo sapiens) (UniProt P08684); experiment: qHTS Assay for Activators of Cytochrome P450 3A4 (AID 885); details: recombinant CYP3A4, Luciferin-PPXE luminescence, 60 min; series mostly up to 57.1 µM; note: nearly all actives have a fitted effect of over 65% in size
Method in brief: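 Activators are scored by enhanced luminescence from CYP3A4 conversion of luciferin-PPXE (25uM, equal to KM) to luciferin, after 60 min at RT with an NADPH-regenerating system.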

[9] = qHTS Assay for Lipid Storage Modulators (AID 1519; calls by dose curve); details: Drosophila S3 cells, BODIPY lipid droplet/cell ratio, laser cytometry, cells loaded with oleic acid
Method in brief: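 Cells seeded at 5,000 per well were treated with compounds over a concentration series and loaded with oleic acid (400 uM, as added). Lipid droplet fluorescence (488 nm excitation, 500-530 nm channel) was read by laser-scanning cytometry and normalized to 20 uM Triacsin C.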

[10] = Primary qHTS for small molecule stabilizers of the endoplasmic reticulum resident proteome: Secreted ER Calcium Modulated Protein (SERCaMP) assay (AID 1508630); details: SH-SY5Y GLuc-SERCaMP (Gaussia luciferase released on ER calcium loss) secretion, thapsigargin, luminescence; series mostly up to 38.4 µM; note: % is set by controls: 0 for no effect and ±100 for the full control effect
Method in brief: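 The SH-SY5Y reporter protocol was run at 3 concentrations up to 38.3 uM (primary) or 11 concentrations (follow-up): 16 h compound, 100 nM thapsigargin for 4 h, then extracellular luciferase luminescence.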

[11] = target: Rap guanine nucleotide exchange factor 3 (Homo sapiens) (UniProt O95398); experiment: Confirmatory qHTS for agonist of cAMP-regulated guanine nucleotide exchange factor 3 (EPAC1) (AID 1645881); details: EPAC1 Rap1B BODIPY-GDP exchange fluorescence, 100% = cAMP control response; series mostly up to 154 µM;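 note: EPAC1 catalysed release of BODIPY-GDP from Rap1B seen as fluorescence loss; nearly all actives have a fitted effect of over 75% in size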
Rap guanine nucleotide exchange factor 3 (Homo sapiens), sequence (O95398 whole entry, looked up): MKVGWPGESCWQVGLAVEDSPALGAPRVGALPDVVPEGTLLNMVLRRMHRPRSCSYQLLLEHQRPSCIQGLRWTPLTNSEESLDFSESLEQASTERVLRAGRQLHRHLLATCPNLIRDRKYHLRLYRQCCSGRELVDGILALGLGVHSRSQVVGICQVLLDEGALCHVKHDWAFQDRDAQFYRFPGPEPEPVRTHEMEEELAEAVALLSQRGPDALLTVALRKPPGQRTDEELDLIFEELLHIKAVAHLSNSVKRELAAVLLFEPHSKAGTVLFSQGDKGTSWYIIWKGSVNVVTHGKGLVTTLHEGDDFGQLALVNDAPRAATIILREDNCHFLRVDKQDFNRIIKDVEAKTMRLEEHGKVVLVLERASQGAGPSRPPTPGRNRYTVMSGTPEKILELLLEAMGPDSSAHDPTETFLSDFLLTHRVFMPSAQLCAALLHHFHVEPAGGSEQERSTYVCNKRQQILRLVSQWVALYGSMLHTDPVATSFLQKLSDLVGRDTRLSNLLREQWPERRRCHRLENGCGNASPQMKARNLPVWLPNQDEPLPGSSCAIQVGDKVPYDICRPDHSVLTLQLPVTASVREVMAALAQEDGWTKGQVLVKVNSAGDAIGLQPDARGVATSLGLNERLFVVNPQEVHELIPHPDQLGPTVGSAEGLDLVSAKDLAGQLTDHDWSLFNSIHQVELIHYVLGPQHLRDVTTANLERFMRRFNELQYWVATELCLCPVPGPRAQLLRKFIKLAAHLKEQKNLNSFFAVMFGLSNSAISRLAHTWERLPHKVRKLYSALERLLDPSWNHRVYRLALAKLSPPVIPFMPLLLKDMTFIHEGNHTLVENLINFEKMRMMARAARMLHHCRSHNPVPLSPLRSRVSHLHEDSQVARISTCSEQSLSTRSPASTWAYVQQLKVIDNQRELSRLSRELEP

[12] = target: Rap guanine nucleotide exchange factor 4 (Homo sapiens) (UniProt Q8WZA2); experiment: Confirmatory qHTS for agonist of cAMP-regulated guanine nucleotide exchange factor 4 (EPAC2) (AID 1645884); details: EPAC2 GEF activity, Rap1B-BODIPY-GDP fluorescence, percent relative to cAMP agonist control; series mostly up to 154 µM;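 note: nucleotide exchange releases bodipy-GDP from Rap1 and this lowers its fluorescence; % is set by controls: 0 for no effect and ±100 for the full control effect; nearly all actives have a fitted effect of over 65% in size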
Rap guanine nucleotide exchange factor 4 (Homo sapiens), sequence (Q8WZA2 whole entry, looked up): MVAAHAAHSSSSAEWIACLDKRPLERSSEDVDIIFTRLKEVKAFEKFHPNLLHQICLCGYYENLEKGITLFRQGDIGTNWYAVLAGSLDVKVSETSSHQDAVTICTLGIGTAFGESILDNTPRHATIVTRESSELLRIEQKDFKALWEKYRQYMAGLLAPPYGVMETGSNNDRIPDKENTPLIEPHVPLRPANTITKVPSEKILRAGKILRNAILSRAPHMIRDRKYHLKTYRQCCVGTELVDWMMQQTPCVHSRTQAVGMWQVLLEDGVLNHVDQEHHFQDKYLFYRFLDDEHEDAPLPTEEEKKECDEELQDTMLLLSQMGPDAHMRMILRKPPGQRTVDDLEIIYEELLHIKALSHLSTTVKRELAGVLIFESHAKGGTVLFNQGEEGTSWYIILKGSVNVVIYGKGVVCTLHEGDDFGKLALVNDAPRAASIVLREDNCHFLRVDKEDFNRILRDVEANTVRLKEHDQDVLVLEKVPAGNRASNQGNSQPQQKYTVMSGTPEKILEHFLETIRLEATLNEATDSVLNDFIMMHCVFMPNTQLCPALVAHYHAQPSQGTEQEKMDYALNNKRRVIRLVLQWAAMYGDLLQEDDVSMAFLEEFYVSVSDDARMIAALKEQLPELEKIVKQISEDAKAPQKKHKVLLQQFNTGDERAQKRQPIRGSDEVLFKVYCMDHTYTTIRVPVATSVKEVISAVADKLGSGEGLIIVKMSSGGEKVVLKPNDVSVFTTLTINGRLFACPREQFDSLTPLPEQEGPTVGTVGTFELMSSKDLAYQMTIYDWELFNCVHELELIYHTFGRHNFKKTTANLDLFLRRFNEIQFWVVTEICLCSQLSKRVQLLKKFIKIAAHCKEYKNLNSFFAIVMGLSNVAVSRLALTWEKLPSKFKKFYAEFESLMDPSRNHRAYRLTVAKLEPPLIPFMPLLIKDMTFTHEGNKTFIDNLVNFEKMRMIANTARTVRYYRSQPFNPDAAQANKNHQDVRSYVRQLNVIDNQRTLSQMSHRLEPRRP

[13] = target: Rap guanine nucleotide exchange factor 4 (Homo sapiens) (UniProt Q8WZA2); experiment: Confirmatory qHTS for antagonist of cAMP-regulated guanine nucleotide exchange factor 4 (EPAC2) (AID 1645885); details: EPAC2 Rap1B-BODIPY-GDP exchange fluorescence, biochemical; series mostly up to 114 µM; note: nearly all actives have a fitted effect of over 25% in size; note: potency is the fitted concentration of half-maximal effect
[14] = target: Glucocorticoid receptor (Homo sapiens) (UniProt P04150); experiment: GR-GFP Redistribution (AID 450;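 active = compounds whose dose series gives a full or clear partial fitted curve of increased nuclear translocation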; note: potency is the fitted concentration of half-maximal effect); details: U2OS GR-GFP nuclear translocation, laser cytometry, 2 h
[15] = target: 3',5'-cyclic-AMP phosphodiesterase 4B (Homo sapiens) (UniProt Q07343); experiment: qHTS Assay for Inhibitors of PDE-IV (AID 607; active = well fitted activation curve with a large enough effect in the main read-out, with a control signal flat, not every such curve was filed as active; note: % of control where 0% means no effect); details: HEK293 ACTOne CNG channel cells, membrane potential fluorescence; series mostly up to 22.9 µM
Method in brief: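 The readout is membrane depolarisation from a cAMP-sensing CNG channel, detected with a potential dye at ex 535/em 590. Cells were HEK293-derived (endogenous PDE-IV) at 1000 cells/well, titrated up to 22.9 uM final.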

[16] = target: Dual specificity protein kinase CLK4 (Homo sapiens) (UniProt Q9HAZ1); experiment: qHTS Assay for Inhibitors of CDC-like Kinase 4 (Kinase-Glo Assay) (AID 1770); details: recombinant Clk4, Kinase-Glo ATP depletion luminescence; series mostly up to 66.7 µM; note: % is set by controls: 0 for no effect and ±100 for the full control effect; nearly all actives have a fitted effect of over 65% in size
Dual specificity protein kinase CLK4 (Homo sapiens), sequence (Q9HAZ1 whole entry, looked up): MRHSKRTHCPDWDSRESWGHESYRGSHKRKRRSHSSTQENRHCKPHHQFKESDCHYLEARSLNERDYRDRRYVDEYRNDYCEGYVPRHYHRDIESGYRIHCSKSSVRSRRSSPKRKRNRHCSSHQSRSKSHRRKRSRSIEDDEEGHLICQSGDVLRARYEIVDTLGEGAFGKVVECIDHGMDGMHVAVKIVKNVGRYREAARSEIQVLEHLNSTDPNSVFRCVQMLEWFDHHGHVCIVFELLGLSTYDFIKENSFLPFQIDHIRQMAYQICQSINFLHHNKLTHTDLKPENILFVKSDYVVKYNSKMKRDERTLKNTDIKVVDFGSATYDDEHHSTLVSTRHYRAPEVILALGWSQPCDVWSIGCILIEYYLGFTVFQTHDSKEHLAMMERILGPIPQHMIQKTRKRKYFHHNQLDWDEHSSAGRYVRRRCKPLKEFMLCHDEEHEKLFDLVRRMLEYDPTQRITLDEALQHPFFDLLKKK
Method in brief: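 Clk4 25 nM, RS peptide 100 uM, ATP 1 uM, pH 7.5 Tris, 10 mM MgCl2, 2.5 mM DTT; 4.5 h RT; ATP depletion read by Kinase-Glo luminescence.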

[17] = target: Dual specificity protein kinase CLK4 (Homo sapiens) (UniProt Q9HAZ1); experiment: qHTS Assay for Inhibitors of CDC-like Kinase 4 (ADP-Glo Assay) (AID 1771); details: recombinant CLK4, ADP-Glo luminescence; series mostly up to 80 µM; note: % is set by controls: 0 for no effect and ±100 for the full control effect; nearly all actives have a fitted effect of over 70% in size
Method in brief: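 Compounds are pin-transferred onto substrate mix (100 uM RS peptide, 1 uM ATP), then 25 nM Clk4 is added. After 1 hr at room temperature, ADP-Glo reagent runs 45 min, detection reagent 30 min, then luminescence is read.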

[18] = target: Dual specificity protein kinase CLK4 (Homo sapiens) (UniProt Q9HAZ1); experiment: qHTS Assay for Inhibitors of CDC-like Kinase 4 (ADP-FP Assay) (AID 1795); details: Transcreener ADP fluorescence polarization; series mostly up to 50 µM;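 note: recombinant human CLK4 phosphorylating RS repeat peptide at 1 µM ATP; % is set by controls: 0 for no effect and ±100 for the full control effect; nearly all actives have a fitted effect of over 60% in size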
Method in brief: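 Kinase activity was followed as ADP output, converted from fluorescence polarization with a calibration curve. Reactions ran one hour at low ATP (1 uM) with RS peptide substrate.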

[19] = target: Ubiquitin carboxyl-terminal hydrolase 1 (Homo sapiens) (UniProt O94782); experiment: Inhibitors of USP1/UAF1: Pilot qHTS (AID 504865); details: purified USP1/UAF1, Ub-rhodamine cleavage fluorescence; series mostly up to 54.9 µM;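 note: rhodamine fluorescence freed from ubiquitin-rhodamine substrate followed over time; top concentration of the series differs between compounds; % is set by controls: 0 for no effect and ±100 for the full control effect; nearly all actives have a fitted effect of over 35% in size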
Ubiquitin carboxyl-terminal hydrolase 1 (Homo sapiens), sequence (O94782 whole entry, looked up): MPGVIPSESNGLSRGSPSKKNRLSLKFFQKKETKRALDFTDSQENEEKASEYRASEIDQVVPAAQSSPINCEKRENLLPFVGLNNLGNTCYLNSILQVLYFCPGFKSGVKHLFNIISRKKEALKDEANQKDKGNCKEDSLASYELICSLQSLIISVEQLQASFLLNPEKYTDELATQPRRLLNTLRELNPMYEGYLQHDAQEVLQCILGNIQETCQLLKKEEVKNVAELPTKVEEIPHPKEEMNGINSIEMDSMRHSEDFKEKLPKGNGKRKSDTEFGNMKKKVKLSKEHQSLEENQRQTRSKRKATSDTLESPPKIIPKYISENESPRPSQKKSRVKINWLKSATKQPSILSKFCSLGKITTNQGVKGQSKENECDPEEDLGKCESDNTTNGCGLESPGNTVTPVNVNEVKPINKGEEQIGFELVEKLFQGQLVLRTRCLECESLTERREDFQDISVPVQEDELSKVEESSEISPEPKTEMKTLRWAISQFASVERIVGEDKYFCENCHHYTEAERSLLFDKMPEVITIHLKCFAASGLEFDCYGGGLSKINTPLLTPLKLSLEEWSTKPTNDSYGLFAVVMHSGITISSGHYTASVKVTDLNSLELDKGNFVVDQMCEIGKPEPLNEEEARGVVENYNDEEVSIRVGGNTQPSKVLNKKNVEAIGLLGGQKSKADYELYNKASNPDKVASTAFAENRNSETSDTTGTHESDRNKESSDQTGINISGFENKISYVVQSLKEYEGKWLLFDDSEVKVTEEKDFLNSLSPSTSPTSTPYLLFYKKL
Method in brief: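 Enzyme-free wells gave the negative control, while test wells held 1nM USP1/UAF1 preincubated with compound for 15 min at room temperature. Ub-Rho at 150nM final started the reaction, and fluorescence at 480/540 nm was recorded kinetically.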

[20] = at 7.69 µM (top of the series) unless noted
[21] = measured here: cell count channel max response
[22] = measured here: lipid channel max response

O=C(Nc1ccccc1)N1CCCC2(CCN(C(=O)c3cc(C(F)(F)F)cc(C(F)(F)F)c3)CC2)C1
inactive: Potency [1] > 11.4 µM | activity change, negative = inhibition [2] -28.2% | activity change, negative = inhibition [4, 20] 19.5% | activity, negative = inhibition [5] -14.9% | Potency [6] > 46 µM | outcome [7] | Potency [8] | activity change, negative = inhibition ([9]; at 57.5 µM (top of the series)) -0.939% | Potency [10] | outcome [11] | outcome [12]
active: Potency [3] 31.6 µM | Potency [13] 44.1 µM
17.1%: max response [9, 22]
16.6%: max response [9, 21]

COc1ncc2nc(-c3cc(F)cc(F)c3)c(=O)n(-c3ccccc3)c2n1
inactive: Potency [1] > 11.4 µM | activity change, negative = inhibition [2] -20.2% | activity change, negative = inhibition [4, 20] -3.83% | activity, negative = inhibition [5] -1.05% | Potency [14] > 9.22 µM | Potency [6] > 46 µM | outcome [7] | Potency [15] | activity change, negative = inhibition ([9]; at 57.5 µM (top of the series)) 3.41% | Potency [16] | Potency [17] | Potency [18] | Potency [19] | Potency [10]
11.4%: max response [9, 21]
active: Potency [3] 1.26 µM
11.8%: max response [9, 22]

Cc1cnc(CNc2ccnc(-c3ccccc3C(F)(F)F)n2)cn1
active: Potency [3] 15.8 µM
inactive: Potency [1] > 11.4 µM | activity change, negative = inhibition [2] 2.04% | activity change, negative = inhibition [4, 20] 0.146% | activity, negative = inhibition [5] 2.4% | Potency [14] > 46 µM | Potency [6] > 46 µM | outcome [7] | Potency [15] | activity change, negative = inhibition ([9]; at 57.5 µM (top of the series)) 8.15% | Potency [16] | Potency [17] | Potency [18] | Potency [19] | Potency [10]
20.7%: max response [9, 22]
12.9%: max response [9, 21]

CN(C)c1ncc2nc(-c3cccs3)c(=O)n(CCC#N)c2n1
20.3%: max response [9, 21]
26.4%: max response [9, 22]
inactive: Potency [1] > 11.4 µM | activity change, negative = inhibition [2] 0.25% | activity change, negative = inhibition [4, 20] -7.03% | activity, negative = inhibition [5] 4.64% | Potency [14] > 9.22 µM | Potency [6] > 46 µM | outcome [7] | Potency [15] | activity change, negative = inhibition ([9]; at 57.5 µM (top of the series)) 5.59% | Potency [16] | Potency [17] | Potency [18] | Potency [19] | Potency [10] | Potency [13]

O=C(c1cc(C(F)(F)F)cc(C(F)(F)F)c1)N1CCC2(CCCN(Cc3nccs3)C2)CC1
17.8%: max response [9, 21]
inactive: Potency [1] > 11.4 µM | activity change, negative = inhibition [2] -11.4% | Potency [3] | activity, negative = inhibition [5] -17.2% | Potency [6] > 46 µM | outcome [7] | Potency [15] | Potency [8] | activity change, negative = inhibition ([9]; at 57.5 µM (top of the series)) -19.9% | Potency [10] | outcome [11] | outcome [12]
-1.38%: max response [9, 22]

Oc1ccc(/C=C\c2cc(O)cc(O)c2)cc1
active: Potency [13] 44.1 µM
-17.5%: max response [9, 22]
inactive: activity change, negative = inhibition [2] -2.07% [at 17.2 µM] | activity change, negative = inhibition ([4]; at 17.2 µM (top of the series)) -19.4% | activity change, negative = inhibition ([4]; at 38 µM (top of the series)) -5.74% | activity, negative = inhibition [5] -21.4% [at 17.2 µM] | outcome [7] | Potency [15] | activity change, negative = inhibition ([9]; at 25.7 µM (top of the series)) 2.61% | Potency [19] | Potency [10] | outcome [11] | outcome [12]
-19.7%: max response [9, 21]

— PubChem BioAssay (NCATS)
